# Reference: ChEMBL document CHEMBL3988442, “University of Dundee, Small-Polar-MMV Screening Library” (2021)
# For some assays here: Potency and affinity values are given separately.
# Experiments:
# Parameters in all cases: scale not given: direction of the effect not stated beside the values
# [1] = target: Protein translocase subunit SecA (Escherichia coli (strain K12)) (UniProt P10408); experiment: Assay to Identify E. coli SecA ATPase Inhibitors; assay type: functional; conditions: 30 µM
# [2] = target: T1, Ubiquitin-activating enzyme e1, putative (Leishmania donovani (strain BPK282A1)) (UniProt E9BSI1); experiment: Leishmania donovani Ubiquitin Activating Enzyme (LdE1); assay type: functional; conditions: 30 µM
# T1 sequence (whole entry): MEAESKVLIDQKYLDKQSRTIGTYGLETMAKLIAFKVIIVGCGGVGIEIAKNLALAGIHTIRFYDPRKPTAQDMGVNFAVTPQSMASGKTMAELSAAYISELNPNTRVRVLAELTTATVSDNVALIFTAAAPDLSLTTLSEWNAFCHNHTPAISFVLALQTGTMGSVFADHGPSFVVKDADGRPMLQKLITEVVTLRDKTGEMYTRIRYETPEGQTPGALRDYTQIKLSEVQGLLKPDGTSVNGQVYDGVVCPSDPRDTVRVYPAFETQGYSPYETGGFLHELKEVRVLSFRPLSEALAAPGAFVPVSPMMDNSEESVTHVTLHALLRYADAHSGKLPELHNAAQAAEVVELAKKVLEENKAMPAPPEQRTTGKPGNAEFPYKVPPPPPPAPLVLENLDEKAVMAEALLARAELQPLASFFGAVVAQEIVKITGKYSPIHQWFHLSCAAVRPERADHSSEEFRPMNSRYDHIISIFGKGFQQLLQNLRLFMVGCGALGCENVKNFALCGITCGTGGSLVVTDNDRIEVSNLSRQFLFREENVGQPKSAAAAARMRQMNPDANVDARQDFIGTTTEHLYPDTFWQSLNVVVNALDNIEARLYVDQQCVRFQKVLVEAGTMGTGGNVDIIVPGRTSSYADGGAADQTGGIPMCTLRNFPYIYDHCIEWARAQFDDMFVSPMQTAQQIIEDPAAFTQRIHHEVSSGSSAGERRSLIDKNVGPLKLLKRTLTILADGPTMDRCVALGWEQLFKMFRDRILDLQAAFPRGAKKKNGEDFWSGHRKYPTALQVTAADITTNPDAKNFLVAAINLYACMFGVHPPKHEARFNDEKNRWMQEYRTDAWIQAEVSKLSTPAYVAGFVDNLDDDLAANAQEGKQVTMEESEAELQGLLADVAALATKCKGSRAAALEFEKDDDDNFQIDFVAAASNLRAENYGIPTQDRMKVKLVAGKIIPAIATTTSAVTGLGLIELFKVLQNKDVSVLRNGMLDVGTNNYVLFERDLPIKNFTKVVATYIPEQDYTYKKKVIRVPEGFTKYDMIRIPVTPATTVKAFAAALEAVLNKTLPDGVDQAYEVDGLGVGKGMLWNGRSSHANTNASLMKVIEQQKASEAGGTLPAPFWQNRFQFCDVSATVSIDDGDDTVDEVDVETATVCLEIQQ
# [3] = target: AMP-activated protein kinase, AMPK (Homo sapiens) (UniProt P54646+O43741+P54619+Q9UGJ0+Q9Y478+Q13131+Q9UGI9); experiment: AMP-dependent Kinase enzyme assay. An in vitro enzyme assay that detects ADP turnover that is directly proportional to AMPK activity. This uses naive AMPK that is activated during the assay with MK-8722; assay type: functional; conditions: 30 µM
# [4] = target: Sialic acid-binding Ig-like lectin 9 (Homo sapiens) (UniProt Q9Y336); experiment: Hs-Siglec9 ALPHAscreen SOP 20170721; conditions: 10 µM
# Sialic acid-binding Ig-like lectin 9 (Homo sapiens), sequence (Q9Y336 whole entry): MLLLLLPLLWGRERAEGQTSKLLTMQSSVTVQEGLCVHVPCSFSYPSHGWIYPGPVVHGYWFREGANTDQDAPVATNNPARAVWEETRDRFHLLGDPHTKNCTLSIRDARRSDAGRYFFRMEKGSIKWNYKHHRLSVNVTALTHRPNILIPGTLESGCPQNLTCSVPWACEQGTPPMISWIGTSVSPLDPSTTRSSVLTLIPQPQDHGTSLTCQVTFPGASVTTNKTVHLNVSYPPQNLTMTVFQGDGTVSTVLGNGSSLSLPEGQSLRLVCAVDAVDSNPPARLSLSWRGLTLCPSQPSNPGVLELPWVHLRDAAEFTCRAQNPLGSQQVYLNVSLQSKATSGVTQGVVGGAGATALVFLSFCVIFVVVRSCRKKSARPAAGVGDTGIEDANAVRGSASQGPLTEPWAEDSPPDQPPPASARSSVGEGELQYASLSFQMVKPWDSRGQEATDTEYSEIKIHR
# Trypanosoma cruzi = experiment: Trypanosoma cruzi phosphomannomutase and mannose-1-phosphate guanylyltransferase assay; assay type: functional; conditions: 10 µM
# [5] = target: T2, Arginase-2, mitochondrial (Homo sapiens) (UniProt P78540); experiment: in vitro enzyme assay to detect the production of urea directly proportional to the activity of Arginase II; assay type: functional; conditions: 33.3 µM; note: in the data most compounds retested in dose-response had high values
# T2 sequence (whole entry): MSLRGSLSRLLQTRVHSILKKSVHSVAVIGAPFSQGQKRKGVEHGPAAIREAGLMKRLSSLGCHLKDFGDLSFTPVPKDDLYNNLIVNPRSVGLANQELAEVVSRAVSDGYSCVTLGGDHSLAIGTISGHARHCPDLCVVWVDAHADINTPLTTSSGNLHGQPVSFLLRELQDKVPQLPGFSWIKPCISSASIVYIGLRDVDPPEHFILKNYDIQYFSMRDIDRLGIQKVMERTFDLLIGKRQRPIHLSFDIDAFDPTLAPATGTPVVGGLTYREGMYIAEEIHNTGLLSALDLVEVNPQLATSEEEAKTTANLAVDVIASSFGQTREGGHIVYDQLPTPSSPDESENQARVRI
# [6] = target: T3, Proteasome subunit beta (Trypanosoma cruzi) (UniProt O96673); experiment: Trypanosoma cruzi proteasome chymotrypsin-like activity (TcProtChymo) assay.; note: in the data most compounds retested in dose-response had high values; assay type: functional; conditions: 9.37 µM
# T3 sequence (whole entry): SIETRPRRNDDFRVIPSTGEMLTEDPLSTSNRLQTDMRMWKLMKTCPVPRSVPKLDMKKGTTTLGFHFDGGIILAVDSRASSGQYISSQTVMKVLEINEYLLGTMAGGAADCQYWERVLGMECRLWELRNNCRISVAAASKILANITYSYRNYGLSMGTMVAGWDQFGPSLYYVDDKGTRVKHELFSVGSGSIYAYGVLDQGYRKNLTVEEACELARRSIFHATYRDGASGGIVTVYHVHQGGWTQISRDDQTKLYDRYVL
# Homo sapiens = species on record: Homo sapiens; experiment: To identify inhibition of the IFN signalling (Jak-Stat) pathway via expression of an eGFP reporter gene under the control of an IFN-stimulated response element (ISRE) containing MxA promoter.; assay type: functional; conditions: 30 µM
# [7] = target: T4, Tyrosyl-tRNA synthetase, putative (Trypanosoma cruzi (strain CL Brener)) (UniProt Q4DSP6); experiment: Trypanosoma cruzi tyrosyl tRNA synthetase (TcYRS) _High Tyrosine SOP; assay type: functional; conditions: 30 µM; note: in the data most compounds retested in dose-response had high values
# T4 sequence (whole entry): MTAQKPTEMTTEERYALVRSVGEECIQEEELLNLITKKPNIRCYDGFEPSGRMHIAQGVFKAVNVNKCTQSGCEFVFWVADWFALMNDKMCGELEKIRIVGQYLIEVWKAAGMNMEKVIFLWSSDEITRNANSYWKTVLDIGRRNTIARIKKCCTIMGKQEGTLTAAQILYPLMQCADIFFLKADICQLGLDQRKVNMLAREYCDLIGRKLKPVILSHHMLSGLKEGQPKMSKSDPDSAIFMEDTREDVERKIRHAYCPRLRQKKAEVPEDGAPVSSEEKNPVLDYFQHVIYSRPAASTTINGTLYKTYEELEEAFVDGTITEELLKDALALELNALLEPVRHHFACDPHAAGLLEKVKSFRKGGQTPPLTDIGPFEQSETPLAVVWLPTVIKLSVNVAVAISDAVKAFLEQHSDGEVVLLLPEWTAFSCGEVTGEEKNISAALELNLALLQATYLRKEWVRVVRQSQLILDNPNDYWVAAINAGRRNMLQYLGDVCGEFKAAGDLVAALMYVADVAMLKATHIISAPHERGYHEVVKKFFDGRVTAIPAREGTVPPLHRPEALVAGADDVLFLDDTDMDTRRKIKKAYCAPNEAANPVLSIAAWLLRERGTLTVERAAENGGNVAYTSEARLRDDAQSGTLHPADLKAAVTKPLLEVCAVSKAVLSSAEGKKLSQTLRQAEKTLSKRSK
# [8] = target: T4, Tyrosyl-tRNA synthetase, putative (Trypanosoma cruzi (strain CL Brener)); experiment: Trypanosoma cruzi tyrosyl tRNA synthetase (TcYRS) SOP; assay type: functional; conditions: 30 µM
# [9] = target: Chromo domain-containing protein 1 (Saccharomyces cerevisiae (strain ATCC 204508 / S288c) (Baker's yeast)) (UniProt P32657); experiment: ScCHD-1 Enzyme Inhibition Assay; assay type: functional; conditions: 30 µM; note: in the data most compounds retested in dose-response had high values
# Chromo domain-containing protein 1 (Saccharomyces cerevisiae (strain ATCC 204508 / S288c) (Baker's yeast)), sequence (P32657 whole entry, the tested form may be a part): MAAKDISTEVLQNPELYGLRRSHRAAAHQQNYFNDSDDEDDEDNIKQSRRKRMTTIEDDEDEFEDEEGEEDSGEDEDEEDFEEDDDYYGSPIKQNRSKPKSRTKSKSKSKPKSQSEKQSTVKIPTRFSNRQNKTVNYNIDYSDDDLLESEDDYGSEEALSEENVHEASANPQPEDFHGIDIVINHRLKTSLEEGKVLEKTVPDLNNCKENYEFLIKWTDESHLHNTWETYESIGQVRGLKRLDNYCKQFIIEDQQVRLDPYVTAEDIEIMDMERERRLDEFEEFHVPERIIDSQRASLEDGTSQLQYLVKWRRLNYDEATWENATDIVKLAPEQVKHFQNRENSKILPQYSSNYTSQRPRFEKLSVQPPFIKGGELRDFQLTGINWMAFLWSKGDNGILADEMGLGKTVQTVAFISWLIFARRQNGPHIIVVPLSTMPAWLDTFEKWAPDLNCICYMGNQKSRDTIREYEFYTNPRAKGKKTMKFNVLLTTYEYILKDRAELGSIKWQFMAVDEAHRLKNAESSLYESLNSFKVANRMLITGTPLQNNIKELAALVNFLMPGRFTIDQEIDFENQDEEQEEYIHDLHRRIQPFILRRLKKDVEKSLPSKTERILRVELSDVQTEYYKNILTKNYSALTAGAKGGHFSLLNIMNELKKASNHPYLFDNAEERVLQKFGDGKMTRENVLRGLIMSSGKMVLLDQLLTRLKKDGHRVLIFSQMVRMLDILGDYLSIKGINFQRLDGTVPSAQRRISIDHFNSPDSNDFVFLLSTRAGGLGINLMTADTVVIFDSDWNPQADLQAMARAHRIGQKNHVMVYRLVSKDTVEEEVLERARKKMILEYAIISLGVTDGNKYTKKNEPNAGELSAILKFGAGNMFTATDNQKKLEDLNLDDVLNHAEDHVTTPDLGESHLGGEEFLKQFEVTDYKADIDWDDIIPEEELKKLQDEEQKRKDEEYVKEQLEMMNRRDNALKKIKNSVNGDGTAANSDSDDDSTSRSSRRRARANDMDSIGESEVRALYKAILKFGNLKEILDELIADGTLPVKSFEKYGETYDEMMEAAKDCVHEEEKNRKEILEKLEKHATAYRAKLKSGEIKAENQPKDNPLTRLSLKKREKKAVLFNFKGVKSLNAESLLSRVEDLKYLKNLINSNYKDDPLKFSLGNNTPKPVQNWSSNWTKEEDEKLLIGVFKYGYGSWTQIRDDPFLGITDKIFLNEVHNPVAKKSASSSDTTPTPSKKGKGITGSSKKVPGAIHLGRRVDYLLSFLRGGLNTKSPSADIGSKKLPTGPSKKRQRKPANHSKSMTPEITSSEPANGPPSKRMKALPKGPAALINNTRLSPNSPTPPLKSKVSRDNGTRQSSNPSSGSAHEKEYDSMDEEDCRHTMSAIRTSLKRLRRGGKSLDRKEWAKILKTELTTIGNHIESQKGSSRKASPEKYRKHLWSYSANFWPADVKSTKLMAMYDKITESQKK
# Protein translocase subunit SecA (Escherichia coli (strain K12)), sequence (P10408 whole entry): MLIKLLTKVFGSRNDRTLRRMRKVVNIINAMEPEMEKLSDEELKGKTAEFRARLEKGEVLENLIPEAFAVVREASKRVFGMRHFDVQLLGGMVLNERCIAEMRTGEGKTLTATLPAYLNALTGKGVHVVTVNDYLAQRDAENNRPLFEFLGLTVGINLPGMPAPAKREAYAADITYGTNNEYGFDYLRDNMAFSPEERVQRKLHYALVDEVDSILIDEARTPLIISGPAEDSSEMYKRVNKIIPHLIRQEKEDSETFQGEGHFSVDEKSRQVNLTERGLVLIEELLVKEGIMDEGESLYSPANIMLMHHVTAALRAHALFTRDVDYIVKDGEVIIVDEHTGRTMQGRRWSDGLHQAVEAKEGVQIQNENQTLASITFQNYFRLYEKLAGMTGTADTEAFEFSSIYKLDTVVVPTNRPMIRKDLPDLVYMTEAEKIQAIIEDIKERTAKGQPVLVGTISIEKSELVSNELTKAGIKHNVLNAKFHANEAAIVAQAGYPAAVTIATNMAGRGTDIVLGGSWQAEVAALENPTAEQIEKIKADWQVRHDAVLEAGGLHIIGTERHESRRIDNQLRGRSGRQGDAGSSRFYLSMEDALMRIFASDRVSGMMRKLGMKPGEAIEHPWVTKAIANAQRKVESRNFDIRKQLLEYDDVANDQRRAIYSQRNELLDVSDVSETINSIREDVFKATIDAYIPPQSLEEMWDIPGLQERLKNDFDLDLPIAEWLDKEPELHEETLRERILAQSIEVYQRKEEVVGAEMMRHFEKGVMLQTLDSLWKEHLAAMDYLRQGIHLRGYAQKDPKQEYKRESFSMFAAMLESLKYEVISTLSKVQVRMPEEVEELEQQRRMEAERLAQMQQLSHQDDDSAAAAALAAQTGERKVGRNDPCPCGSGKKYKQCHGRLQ
Structure (SMILES),Percent Effect [1] [%],Percent Effect [2] [%],Percent Effect [3] [%],Percent Effect [4] [%],Percent Effect (Trypanosoma cruzi) [%],Percent Effect [5] [%],Percent Effect [6] [%],Percent Effect (Homo sapiens) [%],Percent Effect [7] [%],Percent Effect [8] [%],Percent Effect [9] [%]
CCS(=O)(=O)c1ccc(N2CCC(NC(=O)CCC(C)C)CC2)cc1,-1.62,10.7,-6.1,12.2,6.13,16.1,6.8,27.1,6.01,8.64,-4.64
Cn1cnc2c1C(COCC1CCOCC1)CN(C(=O)c1ccoc1)C2 (configuration not stated),1.37,18.7,4.82,-8.07,1.38,-1.63,14.5,-17.8,1.06,6.41,-5.31
Cc1nn(C)c(Cl)c1C(=O)NCC(c1ccsc1)N(C)C (configuration not stated),-3.36,17.7,-4.46,-7.25,7.65,1.14,4.18,-12.9,5.42,16.5,-6.9
Cc1nn(C)c(C)c1C1COCCN1C(=O)c1cnc(N)c(Cl)c1 (configuration not stated),-2.77,23.4,2.76,-1.47,-2.62,0.356,10.1,4.22,3.88,19.5,-7.54
CC(C)(C)C(=O)NCCc1ccn(-c2ccccc2)n1,-5.41,13.9,0.882,2.89,-0.923,4.09,8.92,2.37,4.17,17.7,-30
Nc1cc(CCCNC(=O)NC2CC2)nn1-c1ccccc1,-3.6,5.48,1.41,-7.75,-6.27,-6.82,14.7,3.12,0,5,-2.26
CCNC(=O)NC(=O)CSC(C)c1ccccc1F (configuration not stated),-2.26,0,-7.52,16.2,3.8,16.7,11.3,-1.43,3.83,25.9,-6.89
Cc1cccnc1NC(=O)CSc1ccc2c(c1)OCCO2,-3.38,-4.17,-2.48,-6.94,-2.04,-1.77,8.42,7.78,0,-2.56,-2.02
CC(=O)N1CCN(C(=O)C2SCCc3sccc32)CC1 (configuration not stated),-7.67,0,-1.92,7.24,-2.15,-0.833,2.11,6.62,3.96,-1.22,0.658
Cc1ccc(C)c(CNC(=O)NC(C)(C(=O)O)c2ccco2)c1 (configuration not stated),-5.53,21.1,-0.592,12.2,8.12,-5.75,5.33,5.04,5.42,16.1,-4.02
Cc1nc(N2CCCCC2)ncc1C(=O)N1CC(C)(C)[C@@](C)(O)C1,-4.9,0,-4.56,7.93,-2.05,4.22,-6.09,7.42,8.6,6.17,-1.76
CC(C)N(C)C(=O)C1=NOC2(CCN(C(=O)c3ccccn3)C2)C1 (configuration not stated),3.88,2.74,-0.462,5.09,-5.95,-3.59,17.9,5.05,5.21,16.1,2.42
CNC(=O)CS(=O)(=O)Cc1coc(-c2ccc(OC)cc2)n1,-3.22,2.7,-2.86,-2.16,-1.35,-1.91,12.8,7.16,2.65,-4.88,-2.91
Cc1nc2c(c(C)c1CC(=O)Nc1cccc(C#N)c1)c(=O)[nH]n2C,-5.36,7.79,0.36,-4.8,-4.8,-1.9,10.8,16.6,2.86,2.35,-19.9
O=C(NC1CCCC1)N1CCCC(c2nccn2Cc2ccncc2)C1 (configuration not stated),-3.14,4.17,2.03,9.67,8.07,-0.883,7.54,-38.2,4.21,5.13,-4.06
COc1ccc(C(C(=O)O)N2CCCN(C3CCCC3)CC2)cc1OC (configuration not stated),-8.69,0,-2.66,-4.35,-3.81,-2.23,-0.429,16,-9.68,-1.24,-4.58
CCOc1ncccc1NC(=O)N1CCN(c2cccc(C)c2C)CC1,-0.972,10.8,2.83,-3.7,-10.1,5.36,4.49,15.3,3.96,13.4,1.36
COCCn1ccc(NC(=O)Nc2ccc(C(N)=O)c(F)c2)n1,-4.16,-7.89,10.9,-0.377,-3.41,-4.73,13.3,-2.4,0,0,75.5
Cc1cc(CNC2CCCN(c3cccnn3)C2)no1 (configuration not stated),-0.548,-2.6,-12.2,5.49,0.885,-5.52,15.5,18.9,5.38,13.6,-2.81
Cn1cnc2c1C(COCC1CC1)CN(C(=O)Cc1ccsc1)C2 (configuration not stated),-4.47,10.4,-8.29,8.48,6.02,-8.39,7.14,9.25,2.12,6.41,84.8
Cc1cccc(NC(=O)[C@@H]2CCCN2CC(=O)N2CCCCCC2)n1,-4.79,16,-8.35,23.6,5.75,34.4,14.8,-1.75,4.92,16.1,-6.64
CC(NC(=O)CCCOc1ccccc1)c1nnc2n1CCCCC2 (configuration not stated),-4.14,13.5,-5.88,-2.77,0.0943,-5.21,11.3,16.3,5.42,13.6,-4.16
